# Compounds with a hit are over-represented: about 1.4% of the library has one in this group of screens.
# N370S GC mod: qHTS Assay for Inhibitors and Activators of N370S glucocerebrosidase as a Potential Chaperone Treatment of Gaucher Disease | actives 0.092% (n = 330,000) | AID 2101, 2009 | Potency, µM (top dose mostly 59.4 µM), without a hit: at the top dose activity change, negative = inhibition, usual class: inhibitors | N370S GC spleen homogenate, 4MU-glucoside fluorescence | Lysosomal acid glucosylceramidase (Homo sapiens), P04062;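 also: potency is read from the fitted curve at half-maximal effect; 0% = full enzyme activity and -100% = no enzyme basal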
# a7 integrin act: qHTS for Activators of Integrin-Mediated Alleviation for Muscular Dystrophy; alpha7betagal myoblasts, beta-gal FDG fluorescence, 48 h; Potency, µM (top dose mostly 38.3 µM), for the others: top-dose activation, most hits filed as activators; actives 0.064% (n = 350,000); AID 624291, 2012;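 also: potency is read from the fitted curve at half-maximal effect; 100% = response of the positive control SU9516; nearly all actives have a fitted effect of over 60% in size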
#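 Alpha7betagal+/- myoblasts (passage 13) were plated 16-24 hr, then exposed to compounds (1:260 dilution of DMSO stock) for 48 hours at 37C. After MPER lysis, β-galactosidase reporter activity was read as FDG fluorescence (ex 480/em 540) after 30 minutes.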
# IL-2 act: qHTS of IL-2 Activators; IL-2 activation reporter assay, cell-based qHTS; stimulated with anti-CD3/CD4/CD28 beads; in transgenic mouse T cells; activation, % (series mostly up to about 46 µM); actives 0.065% (n = 360,000); in the data active = activation above about 50%; inconclusive = mostly about 30% to 49%; also: 0% is about no effect
#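 Quantitative HTS in unstimulated transgenic mouse T cells, with memory T cells as non-tolerant control and PMA/ionomycin as tolerance-bypass control. Compound pretreatment lasted 60 minutes before 18 h bead stimulation; EGFP/DsRed fluorescence read.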
# Chronic BCR inh: qHTS Assay to Find Inhibitors of Chronic Active B-Cell Receptor Signaling; actives 0.05% (n = 340,000); ABC-DLBCL IkBa-CBG/CBR reporter, luminescence ratio, 4 h; Potency, µM (highest dose often 46.1 µM), inactives show top-dose activity change, negative = inhibition, usual class: inhibitors; active = well fitted inhibition curve with a large enough effect in the signal ratio, with a control signal flat, not every such curve was filed as active; inconclusive = small, poorly fitted or top-dose-only effect, or effect the other way, or a change in a side signal; the % refers to the signal ratio;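 also: potency is read from the fitted curve at half-maximal effect; plate controls were basal doxycycline-induced cells for no effect and cells given 10 µM MG132 for full effect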
#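 Compounds up to 46 uM were incubated four hours with TMD8 cells whose green CBG68 luciferase is fused to IkappaBalpha; red CBR luminescence normalised the signal, and concentration-effect curves were fitted to fusion, red and ratio data.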
# BRCA1 expr act: qHTS Assay to Identify Small Molecule Activators of BRCA1 Expression. MCF7-BRCA1-FFLuc reporter, luminescence, 48 h; response scale: scaled: vehicle 0%, 10 µM genistein 100%. Potency, µM (highest dose often 46.1 µM), inactives show top-dose activation, hits mostly activators. actives 1.1% (n = 380,000). AID 624202, 2012; also: potency is read from the fitted curve at half-maximal effect; nearly all actives have a fitted effect of over 80% in size
#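 Cells: MCF7-BRCA1-FFLuc, 2000/well. Exposure: 48 h, 37 °C, 5% CO2. Read: luminescence, 15 min post-substrate. Controls: genistein 10 microM (maximal activation), DMSO (neutral).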
# Nrf2 activator: qHTS of Nrf2 Activators | actives 0.31% (n = 410,000) | AREc32 ARE-luciferase reporter (MCF7-derived line), luminescence, 24 h | Potency, µM (series often up to 46.1 µM), inactives show top-dose activation, most hits filed as activators; also: potency is read from the fitted curve at half-maximal effect; % of control where 0% means no effect; nearly all actives have a fitted effect of over 65% in size
#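 Quantitative high-throughput format: AREc32 reporter cells, 1000 per well, received compound by pin transfer and were incubated 24 hr at 37 deg C, 5% CO2, before Steady-Glo luminescence detection.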
# An asterisk follows results filed as active; ? = inconclusive; . = no result given; [ ] = another dose, or the depositor's remark. Unless noted, calls follow the shape of the dose curve; as a rule, active = well fitted curve in the direction sought with a large enough effect; inconclusive = small, poorly fitted or top-dose-only effect, or another doubt; inactive = no such curve, though single readings can be large; an effect the other way counts as inactive or inconclusive.
SMILES,N370S GC mod,a7 integrin act,IL-2 act,Chronic BCR inh,BRCA1 expr act,Nrf2 activator
N/C(=N\OC(=O)c1ccco1)c1cccc(Br)c1,21.6%,24.9%,-1.5,?,-32.0%,4.47µM*
COC(=O)CC1C(=O)NCCN1C(=O)c1ccc([N+](=O)[O-])cc1 (centres undefined),-6.3%,0.0%,-0.1,-0.4%,-8.8%,0.4%
CCCc1ccc(C(=O)/C=C/N(C)C)cc1,-5.7%,52.4%,-1.8,13.0%,12.6µM*,0.3%
O=C(N/N=C/C=C\c1ccco1)c1cccs1,2.7%,-18.7%,0.9,-23.9%,7.08µM*,?
COc1cccc(/C=C/C(=O)OCC(=O)c2ccccc2)c1OC,.,-0.6%,0.6,-6.0%,11.2µM*,4.8%
CSc1ccccc1NC(=O)c1ccc(N2CCCC2=O)cc1,.,-0.6%,1.2,?,10µM*,2.2%
COc1ccc(Cl)cc1NC(=O)c1cc2ccccn2n1,.,.,.,.,.,5.62µM*
COc1cccc2cc(C(=O)OCC(=O)N3CC(C)OC(C)C3)c(=O)oc12 (centres undefined),.,-24.8%,-0.7,?,-2.5%,15.8µM*
Cc1ccccc1Oc1ccc(Oc2ccccc2C)nn1,7.6%,-17.9%,-0.7,-0.7%,7.08µM*,0.2%
CC(=O)c1ccc(OC(C)c2nc3ccccc3s2)cc1 (centres undefined),-6.6%,-5.3%,-1.8,?,6.31µM*,5.2%
COc1ccc(-c2csc(NC3OC(=O)c4c3ccc(OC)c4OC)n2)cc1OC (centres undefined),3.2%,-57.7%,-1.1,?,-55.3%,?
Cc1cccc(-n2c(C)nnc2SCC(=O)NC(C)c2ccco2)c1 (centres undefined),.,.,.,.,27.5%,.
COc1ccc(S(=O)(=O)Nc2ccc(S(=O)(=O)Nc3nccs3)cc2)cc1,2.0%,12.6µM*,-1.2,-2.5%,-5.3%,0.0%
O=[N+]([O-])c1nn(-c2ccc3c(c2)OCCO3)n(O)c1=NCc1ccc(F)cc1,3.3%,-15.4%,-7.0,-3.8%,20.8%,9.8%
COc1ccc(/C(N)=N/OC(=O)c2ccc3c(c2)OCO3)cc1,-4.0%,9.0%,1.1,4.2%,3.16µM*,7.8%
O=C(CNC(=O)c1cccs1)c1ccc(Br)cc1,4.0%,-7.9%,5.0,?,5.62µM*,-0.2%
Cc1cnc(C(=O)Nc2nnc(C3CC3)s2)cn1,-15.1%,1.0%,3.6,6.4%,6.6%[1.84 µM],-0.8%
CC(=O)Oc1ccc(-c2csnn2)cc1,3.5%,-1.0%,0.8,-14.3%,7.4%,0.4%
O=C(Nc1ccc2c(c1)CCC2)c1ccccc1Br,12.1%,?,0.9,-21.0%,?,5.1%
Cc1cccc2c(=O)[nH]c3c(-c4nc(-c5ccc(Cl)cc5)cs4)c(O)cn3c12,.,.,.,.,0.9%,.
c1ccc(CCNc2nc(-c3ccccn3)cs2)cc1,-5.0%,-17.8%,-0.2,?,?,0.1%
COc1ccc(C(=O)Nc2cccc(/C(C)=N\NC(=O)c3ccoc3C)c2)cc1OC,-17.1%,1.2%,-3.9,?,30.9%,2.8%
O=c1oc2c(-c3ccc([N+](=O)[O-])cc3)cc(O)cc2s1,-7.2%,?,-0.6,0.7%,-21.6%,22.4µM*
CCOc1ccc(OCC)c(NC(=O)CN(C)S(=O)(=O)c2ccc3[nH]c(=O)oc3c2)c1,.,.,.,.,.,-0.7%
CCC(C)C(=O)OC1CC(O)C=C2C=CC(C)C(CCC(O)CC(O)CC(=O)O)C21 (centres undefined),5.1%,.,.,.,.,.
Cc1nc(NCC(=O)c2c[nH]c3ccccc23)sc1C,.,.,.,.,8.7%,.
Cc1ccc(S(=O)(=O)N(C)CCCN(C)c2nc(-c3cccs3)nc3ccccc23)cc1,.,.,.,.,-5.4%,.
Cc1cc(=O)oc2cc(OCC(=O)Nc3nnc(C(C)C)s3)ccc12,7.0%,11.3%,59.6*,?,-24.8%,-0.4%
CC1=CC(C)(C)Nc2ccc(OC(=O)c3ccco3)cc21,0.9%[2.35 µM],-68.4%,16.2,?,-83.9%,-2.8%

# Assay outcomes from PubChem.
